# In paper PMC7819943, “Rice protein-binding microarrays: a tool to detect cis-acting elements near promoter regions in rice”:
# In all, about 68,000 sequences were measured (“fluorescence intensity (a.u.)”: median about 9,100, highest 2% from about 16,000 on). The full list was thinned out, with the highest values kept by preference.
# Target: OsWRKY34 (Oryza sativa, UniProt Q0JBA9 1-250)
# Assay: protein-binding microarray (RPBM); PBS, 2% BSA, 51.3 ng/ul salmon testes DNA, 50 uM zinc acetate, 200 nM TF, 25 C, 1 h; high values mean tight binding
# Conditions: protein: recombinant; tags: N-terminal polyhistidine and DsRed monomer fusion (pET32a); label: CyDye5-dUTP incorporated in the synthesized complementary strand; 3' TTTTT single-stranded linker to array surface; dsDNA, one strand shown
# How it was run: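 Binding signal is defined as the fluorescence intensity of each feature in arbitrary units, read on an Axon 4000B scanner. Transcription factors with N-terminal polyhistidine and DsRed fusions came from E. coli BL21-CodonPlus and were purified on Ni–NTA. They were incubated at 200 nM for 1 h at 25 °C on a custom Agilent array that had been made double-stranded with Cy5-dUTP, with 50 µM zinc acetate present, and the array was washed.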
# Chain of OsWRKY34 (Q0JBA9 entry or part of it): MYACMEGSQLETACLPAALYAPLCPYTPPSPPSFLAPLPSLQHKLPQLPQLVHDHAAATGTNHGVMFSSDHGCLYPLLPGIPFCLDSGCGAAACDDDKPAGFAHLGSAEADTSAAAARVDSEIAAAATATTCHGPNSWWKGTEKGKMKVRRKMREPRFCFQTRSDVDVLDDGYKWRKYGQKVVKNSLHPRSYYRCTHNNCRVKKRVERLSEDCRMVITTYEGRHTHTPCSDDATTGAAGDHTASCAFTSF
row,Sequence,binding signal
1,AGCTCGTGTGGTGTATGTTGTTGTGTGCTGCTAGCTAGCTCGGAGTCACCTAGTGCAG,10200 fluorescence intensity (a.u.)
2,CCATTGTTTTCTTCTTGTCCTTTTAGAGATGTTGGGTACACGGAGTCACCTAGTGCAG,8240 fluorescence intensity (a.u.)
3,AAGCTTTGACTTTTTTTTGTCAAATTTTTTAAGTTTGATTCGGAGTCACCTAGTGCAG,20400 fluorescence intensity (a.u.)
4,CAGTAATTGTCACTATCTTATTACACATTATTCTGTCCAGCGGAGTCACCTAGTGCAG,8060 fluorescence intensity (a.u.)
5,GCTTTTGGCTGTGGTGGGTGCTTGTGGGTGGAGAGAGAGACGGAGTCACCTAGTGCAG,19300 fluorescence intensity (a.u.)
6,TTCTACACTCTCTTGATCAGCTCTCACCACTATGTACACTCGGAGTCACCTAGTGCAG,8860 fluorescence intensity (a.u.)
7,TGTATGTGTGGTGTGTGTTCATGTGCATCCTGAATTTTACCGGAGTCACCTAGTGCAG,14200 fluorescence intensity (a.u.)
8,ACTGTCGTGCCACAGTGGACGTGTGCGGCAGGTGAAGCACCGGAGTCACCTAGTGCAG,49100 fluorescence intensity (a.u.)
9,ATATAGCCTACTACTAGCTCCAAATCATCTATAGTCAATGCGGAGTCACCTAGTGCAG,8120 fluorescence intensity (a.u.)
10,GGCGGCGGCGGGGTGGCCTTGGCCGGGTGCCTTGGTGGATCGGAGTCACCTAGTGCAG,10300 fluorescence intensity (a.u.)
11,CACACATAAACTTTTAACTTTTTTATCACATCGTTTTAATCGGAGTCACCTAGTGCAG,8490 fluorescence intensity (a.u.)
12,ACTGTGGTTTCTAGTGGGTTTTATTATTTTATAATTTGTACGGAGTCACCTAGTGCAG,8480 fluorescence intensity (a.u.)
13,ATATATATGGATTAGGTTTGGATTGGGGATCATTTGTATGCGGAGTCACCTAGTGCAG,8360 fluorescence intensity (a.u.)
14,GCTTTTTTTTTTTCTTTCTTTCTTTTTCCCCTTCGGCTTCCGGAGTCACCTAGTGCAG,12500 fluorescence intensity (a.u.)
15,TAGTTTTCTCATGTTCATCAATTTAAATACCTAACAATACCGGAGTCACCTAGTGCAG,8180 fluorescence intensity (a.u.)
16,GCTTTGTTCTGATTCCTTCACAGTTATTTGATATTTTCCTCGGAGTCACCTAGTGCAG,8710 fluorescence intensity (a.u.)
17,TGTAGTAATTGGGTATCTTCATCATTTGTCCTAAAAAAGTCGGAGTCACCTAGTGCAG,8080 fluorescence intensity (a.u.)
18,ATCATTCCTAACTGCCTGGTCGTACTTCTCTGTATTTTGTCGGAGTCACCTAGTGCAG,17500 fluorescence intensity (a.u.)
19,GTGTATTTATGGTTTTTTTTTCAACGTTTGACCATCCGTTCGGAGTCACCTAGTGCAG,12300 fluorescence intensity (a.u.)
20,ACGTCTCCACCACCACCACCGGCCAAACGCCGACCTCATCCGGAGTCACCTAGTGCAG,9450 fluorescence intensity (a.u.)
21,AAGCTAGTCAAACCGTTGACTACCACTGTCTTTGTTGCGCCGGAGTCACCTAGTGCAG,16800 fluorescence intensity (a.u.)
22,TTTGTTTTTTTTGCTTATTTAGTTTTTTTTTCAGCTTTTTCGGAGTCACCTAGTGCAG,17300 fluorescence intensity (a.u.)
23,ATGGGTGGAGGAGTGGGAGGGGATTAAATATCGGCGGAGGCGGAGTCACCTAGTGCAG,9240 fluorescence intensity (a.u.)

row,Sequence,binding signal
1,GAAGAGGAGGAGGAGGAGGAGGAGGAGGAGGGGATCAATGCGGAGTCACCTAGTGCAG,8350 fluorescence intensity (a.u.)
2,ATTATTGTTGTACAGTTCTTGCCTACAGTTCGGTTTTTCTCGGAGTCACCTAGTGCAG,19700 fluorescence intensity (a.u.)
3,CTGCTATGAATTATCGGTTGCTTCCGGTGTTGGGCATTGACGGAGTCACCTAGTGCAG,12400 fluorescence intensity (a.u.)
4,TGTGGGACAGGATGGTCACTAATTTCCGGTTTTGGTTTTACGGAGTCACCTAGTGCAG,8480 fluorescence intensity (a.u.)
5,ATCACCTTGCTCGATCGCCTCCGTTGTTTTGCACTAAATTCGGAGTCACCTAGTGCAG,8620 fluorescence intensity (a.u.)
6,CCCACGTATTCCCCACCTTATCTCACTGTCTCGTGGGCCCCGGAGTCACCTAGTGCAG,10500 fluorescence intensity (a.u.)
7,CATTAGACCCTGAGGTTTTTGACTAGGCAGCCCACTTGTCCGGAGTCACCTAGTGCAG,9040 fluorescence intensity (a.u.)
8,ACAAATTCCTGACTTCACGGTTTTCTATTTGGTTGTAATACGGAGTCACCTAGTGCAG,9590 fluorescence intensity (a.u.)
9,GTATCAGTGTATAAGTTTGAGCACCATTTTTCCATGATCTCGGAGTCACCTAGTGCAG,9200 fluorescence intensity (a.u.)
10,TTACTTGTACTGTTTGACTATTCGTCTTATTCCAAAAAAACGGAGTCACCTAGTGCAG,8820 fluorescence intensity (a.u.)
11,TCTTTCTCTCTCTTGCTGCCGTTGAGGGATTTGGGGTGAACGGAGTCACCTAGTGCAG,10000 fluorescence intensity (a.u.)
12,TTGCCGTACAATCTTGATTTGGAGATCTTCCTGGCCAACACGGAGTCACCTAGTGCAG,9120 fluorescence intensity (a.u.)
13,AACCCTCATCTACTTCTGGCCCTCTAAGAGTTCTCCACTACGGAGTCACCTAGTGCAG,8400 fluorescence intensity (a.u.)
14,CGGAGAGGGAGGGGAGCTAGGGTTTTTCGGGGCGGGGATGCGGAGTCACCTAGTGCAG,27600 fluorescence intensity (a.u.)
15,CCGTTGACTTTTTAACTAATGTTTAACCATTCATTTTATTCGGAGTCACCTAGTGCAG,28900 fluorescence intensity (a.u.)
16,ACTGTATATCGATGGCCCACTCGGCCCGACCCGTCCCGGCCGGAGTCACCTAGTGCAG,10600 fluorescence intensity (a.u.)
17,CTTTAATTTTAATTAGAGTTTCTTGCATCGGTTTCCAATGCGGAGTCACCTAGTGCAG,27700 fluorescence intensity (a.u.)
18,AGCCAGCCCAAAAGCCACGCCGTCCACTCCATCTCCGCCTCGGAGTCACCTAGTGCAG,8440 fluorescence intensity (a.u.)
19,TCAACTCCTCCCTGAGTCTAGTCCCGATCCGCCGTTGACCCGGAGTCACCTAGTGCAG,13000 fluorescence intensity (a.u.)
20,CCTTCGCTCGCCACGTGGCAGCCGCTAGTCCTTATCGCCGCGGAGTCACCTAGTGCAG,10300 fluorescence intensity (a.u.)
21,GTTTGACTATTTTATGCCTTGTAGCTTGAGCTACAGTTCACGGAGTCACCTAGTGCAG,10100 fluorescence intensity (a.u.)
22,TCTTCTTCCATGGTCTTTTCTAGATAAGGCTCTCTAATGTCGGAGTCACCTAGTGCAG,8620 fluorescence intensity (a.u.)
